Inconclusive results are not listed. A number with no mark means an inactive call. The source made the active and inactive calls. Calls follow the shape of the dose curve; as a rule, active = well fitted curve in the direction sought with a large enough effect; inconclusive = small, poorly fitted or top-dose-only effect, or another doubt; inactive = no such curve, though single readings can be large; an effect the other way counts as inactive or inconclusive. Bridge positions count the residues as written; N and C are the ends. Square brackets hold non-standard residues; d marks the D form. Side chains are listed from the residue outwards. Peptide text beside a SMILES is read from it. * marks the point of attachment. Phg(4-OMe) = COc1ccc([C@H](N)C(=O)O)cc1; d(aIle) = CC[C@H](C)[C@@H](N)C(=O)O; d(aThr) = C[C@@H](O)[C@@H](N)C(=O)O; NMeF = CN[C@@H](Cc1ccccc1)C(=O)O; Isobutyryl = CC(C)C(=O)*

This is an account of results in PubChem BioAssay (NCATS).
% is scaled to controls: 0 for no effect and ±100 for the full control effect.

Sequence of Nuclear receptor subfamily 1 group I member 3 (Homo sapiens) (Q14994 whole entry, looked up): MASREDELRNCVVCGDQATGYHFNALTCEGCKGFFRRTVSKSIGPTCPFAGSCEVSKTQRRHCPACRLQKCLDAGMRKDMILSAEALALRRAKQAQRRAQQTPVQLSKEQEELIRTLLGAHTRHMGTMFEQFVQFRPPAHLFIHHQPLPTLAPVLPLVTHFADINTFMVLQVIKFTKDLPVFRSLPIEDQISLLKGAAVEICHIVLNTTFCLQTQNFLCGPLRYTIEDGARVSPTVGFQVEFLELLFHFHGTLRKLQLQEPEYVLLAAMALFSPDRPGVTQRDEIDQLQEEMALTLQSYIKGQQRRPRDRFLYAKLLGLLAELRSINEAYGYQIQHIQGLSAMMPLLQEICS

Tested on in one experiment: not listed separately
In words: J3T Cancer Cell Toxicity qHTS against the NCATS CANVASS Library (AID 1347371).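 As to activity change, negative = cytotoxicity: J3T is a canine glioma cancer cell line seeded at 500 cells per well.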 The settings on record: J3T dog glioma viability, ATP luminescence, 72 h; series mostly up to 46.1 µM; activity change, negative = cytotoxicity: at the top concentration. An outline of the steps: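 Cytotoxicity read as CellTiterGlo ATP luminescence after 72 h incubation (37C, 5% CO2) of J3T canine glioma cells (500/well) with an 11-point compound series.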
On the technique in general: qHTS replaces the single test concentration by a dilution series.
As for `C[C@H]1C=C[C@H]2CCCC[C@@H]2[C@H]1C(=O)[C@H]1CC2=C(C(=O)O)CCN2C1=O`, the result was inactive.
With `C/C(=C\CC[C@@H](C)[C@H]1CC[C@]2(C)C3=CCC4C(C)(C)[C@@H](O)C[C@@H](O)[C@]4(C)C3[C@H](O)C[C@@]12C)CO` (some centres undefined), the “activity change, negative = cytotoxicity” value is 2.06%.
Same read-out and setting: the value for `COC12OC1(C13OC1(OC)C(=O)c1cc4cc(C)oc(=O)c4c(O)c1C3O)C(O)c1c(cc3cc(C)oc(=O)c3c1O)C2=O` (centres undefined) was 3.47%; that for `CO[C@H]1[C@@H](OC(=O)/C(C)=C\[C@@H]2O[C@@H]2[C@H]2O[C@H]2C)[C@H](O)[C@H](OCC23C[C@@H]4[C@H](C)CC[C@H]4C4(C=O)CC2C=C(C(C)C)C34C(=O)O)O[C@@H]1C` (some centres undefined) was -10.1%.

The target in another experiment is Nuclear receptor subfamily 1 group I member 3 (Homo sapiens) (UniProt Q14994). In words: qHTS for Constitutive Androstane Receptor (CAR) Antagonist screened against the NCATS CANVASS Library (AID 1347372). Also: potency is read from the fitted curve at half-maximal effect.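 As to activity change, negative = inhibition: cells stimulated with 50 nM CITCO agonist so inhibition reflects antagonism.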 The following applies: HepG2-hCAR-CYP2B6 luciferase, CITCO-stimulated antagonist mode; series mostly up to 46.1 µM; activity change, negative = inhibition: at the top concentration. In a few lines:
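Antagonist mode: compound added alongside 50 nM CITCO to HepG2-hCAR-CYP2B6 reporter cells, 24hr at 37C. Viability by CellTiter-Fluor fluorescence, then CAR-driven luciferase by ONE-Glo luminescence.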
Take `CC(C)=CCC[C@]12c3cc4c(cc3CC[C@@]1(C)[C@H](C)CC[C@@H]2O)[nH]c1ccccc14`: the “activity change, negative = inhibition” value was -1.79%.
On the same count and under the same terms, the value for `C/C=C/C1C=CC2CC(C)CC(C)C2C1C(=O)CC(=O)NC(CO)C/C=C/CCCCC` (centres undefined) was 17.7%; that for `C=C1CC[C@@H](Br)C(C)(C)[C@]12CC=C(C)C(=O)C2` was 3.62%; that for `C=CC(CCCCC)C1C(=O)NC(=O)C1C(=O)C1C(/C=C/C)C=CC2CC(C(=O)O)CC(C)C21` (centres undefined) was 2.51%.
The same measure, in the same setting: the value for `COc1cc(/C=C/C(=O)OC[C@@H](Cc2ccc(O)c(OC)c2)[C@@H](COC(=O)/C=C/c2ccc(O)c(OC)c2)Cc2ccc(O)c(OC)c2)ccc1O` was 81%; that for `C=C[C@@]1(C)CC[C@@H]([C@H](C)C(=O)/C=C/C(C)(C)O)O1` was 88%; that for `O=C1CC2OCC=C3CN4C5CC3C2[C@@H]2N1c1ccccc1[C@]52C[C@@H]4C1=C[C@H]2C3CC4N(CC[C@@]45c4ccccc4N(C1=O)[C@@H]25)C/C3=C/CO` (some centres undefined) was 110%.
Regarding `C=C1CC[C@@H](O[C@H]2C[C@@](O)([C@H](C)NC(=O)c3[nH]c(C)c(Cl)c3Cl)[C@H](O)[C@@H](C)O2)[C@@H]2C=C[C@H](C)C(/C(O)=C3/C(=O)[C@H](C(C)C)N([C@@H]4O[C@H](C)[C@H](OC(N)=O)[C@H](OC(C)=O)[C@@H]4OC)C3=O)[C@@H]12` (some centres undefined), the “activity change, negative = inhibition” value is -9.83%.
On the same count and under the same terms, the value for `CC[C@H](C)[C@H]1NC(=O)[C@@H](NC(=O)C(C)C)[C@@H](C)OC(=O)[C@H](COC(=O)CNC(C)=O)NC(=O)[C@@H]([C@@H](C)O)NC(=O)[C@H](Cc2ccccc2)N(C)C(=O)[C@H](c2ccc(OC)cc2)NC1=O` (Isobutyryl-T[d(aIle)][Phg(4-OMe)][NMeF][d(aThr)]S([Gly-Ac]); ester 1-C) was -0.238%.
Still for that read-out and setting: the same measure for `C=C(C)CC[C@H](Cc1c(O)cc(O)c2c1O[C@H](c1ccc(O)cc1)CC2=O)C(=C)C`: 69.9%.
Still for that read-out and setting: the same measure for `COc1c(O)cc2c(c1O)C(=O)c1c(coc1C)C2=O`: 3.9%; for `Cc1occ2c1C(=O)c1c(cc(O)c(O)c1O)C2=O`: 3.03%; for `COc1ccc2[nH]c3c(c2c1)CCN1C[C@H]2C[C@@H](OC(=O)c4cc(OC)c(OC)c(OC)c4)[C@H](OC)[C@@H](OC)[C@H]2C[C@H]31`: 70.3%.
With `C=C[C@](Cl)(CBr)CCC=C(C)C`, the “activity change, negative = inhibition” value was 18%.
Still for that read-out and setting: the same measure for `CC(=O)O[C@H]1c2ccccc2-c2c3c(cc4c2[C@@H]1N(C(C)=O)CC4)OCO3`: 61.1%; for `C=CC(CCCCC)C1C(=O)NC(=O)C1C(=O)C1C2C(C)CC(C(=O)O)CC2CC1(O)C(=O)/C=C/C` (centres undefined): 37.9%.
Turning to `O[C@H]1c2ccccc2-c2c3c(cc4c2[C@@H]1NCC4)OCO3`, the Potency is 16.6 µM (active).
As for `C[C@]12CCC[C@](C)(C(=O)O)[C@@H]1CC[C@@]1(C)c3cocc3CC[C@H]21`, the “activity change, negative = inhibition” value is -8.77%.
Same read-out and setting: the value for `COc1cc(C2OCC3C(c4ccc(O)c(OC)c4)OCC23)ccc1O` (centres undefined) was 9.55% [at 9.19 µM].
For the molecule `COc1cc(O)c(C(=O)[C@@H]2[C@H](CC=C(C)C)C(C)=CC[C@H]2c2ccccc2)c(O)c1`, the Potency is 33.1 µM (active).
For the molecule `C[n+]1cc2cc(C(N)=O)[nH]c3c(=N)c(Cl)c(N)c1c23`, the “activity change, negative = inhibition” value is 107%.
As for `COc1cc2c(c(O)c1O)C(=O)c1c(coc1C)C2=O`, the “activity change, negative = inhibition” value was 138%.
Still for that read-out and setting: the value for `O=c1cc(-c2ccc(O)c(O)c2)oc2cc(O[C@@H]3O[C@H](CO)[C@@H](O)[C@H](O)[C@H]3O)cc(O)c12` was 102%.
Regarding `C/C1=C/[C@@H](C)[C@H](O)[C@@H](O)/C=C/CC/C=C/C(=O)O[C@@H]1[C@H](C)C(=O)CCCC1CC(=O)NC(=O)C1`, the “activity change, negative = inhibition” value was 17.6%.
Regarding `CC[C@H]1[C@H](C)[C@H](c2cc(OC)c(OC)cc2OC)[C@@H](C)[C@H](c2cc(OC)c(OC)cc2OC)[C@@]12C=C(OC)C(=O)C=C2OC`, the “activity change, negative = inhibition” value was 112%.
